Bioassay records from PubChem.
Shown are actives, neighbours in structure and some others; about 9.6% of the full set was active somewhere.
PostGolgi ctrl: growth inhibition of yeast control strain, primary screen, counter-screen for post-Golgi transport modulator project | AID 738, 2007 | 98,000 compounds, 5% hits | inhibition, % at 10 µM | efflux-deficient yeast background strain, growth absorbance A615, 16 h
DAT uptake mod: changed hDAT dopamine uptake under cocaine IC80, either direction, primary screen, cocaine antagonist project, cell-based, LLC-PK1 hDAT, [14C]-dopamine uptake, MLSMR. Sodium-dependent dopamine transporter (Homo sapiens), Q01959. LLC-PK1 hDAT cells, [14C]-dopamine uptake with cocaine IC80; actives deviate in either direction. B-score at 10 µM. 110,000 compounds, 1.3% hits;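 active = Z score or B-score, a plate-position-corrected score, falls beyond the plate's 99.7% confidence bounds, in either direction; inactive = both scores lie inside the 99.7% bounds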;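 also: scored against the spread of the other compound wells on the same plate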
PLAP activator: PLAP enzyme activators, biochemical, luminescence, HTS; activation fold at 20 µM; AID 696, 2007; 96,000 compounds, 1.2% hits; purified PLAP enzyme, luminescent substrate read-out; active compounds read high; in the data active = activation fold above about 2
Cav32 inh: Cav3.2 calcium influx blockers – cell-based, Fluo-4 calcium fluorescence, FDSS, MLSMR library, primary screen; B-score at 10 µM; Cav3.2-expressing cells; active compounds read low; 100,000 compounds, 4% hits; Voltage-dependent T-type calcium channel subunit alpha-1H (Homo sapiens), O95180;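 active = single-dose well whose peak fluorescence ratio is a statistical outlier from its plate by either plate-standardised score or position-corrected B-score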
PostGolgi yeast: phenotypic screen on post-Golgi transport, primary screen; post-Golgi transport phenotypic cell assay; inhibition, % at 10 µM; 98,000 compounds, 0.9% hits;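 also: yeast cells grown in 1536-well plates; yeast grown about 18 h at 30C before absorbance read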
Active calls of the source: *; x = not tested or not shown. Rule as the data show it, unless noted: active = inhibition above about 30%; inactive = the rest.

SMILES	PostGolgi ctrl	DAT uptake mod	PLAP activator	Cav32 inh	PostGolgi yeast
CCOc1ccc(NC(=O)CCN2CCN(c3ccccc3)CC2)cc1	1	1.2	1.4	0.23	7
CCc1ccc(NC(=O)CNC(=O)c2cn(-c3ccccc3OC)c(=O)c3ccccc23)cc1	-3	1.9	2.2*	-4.2*	-4
CC(CCc1ccccc1)NC(=O)C1CCN(S(=O)(=O)c2cnc[nH]2)CC1 (stereo not given)	15	-1.8	1.5	0.45	-1
CC(C)(C)c1ccc(C(O)CCCN2CCC(C(O)(c3ccccc3)c3ccccc3)CC2)cc1 (stereo not given)	x	-0.79	x	-4.8*	x
Cn1c(N2CCOCC2)nc(-c2ccccc2)c1-c1ccccc1	11	0.53	1.6	-1.1	-2
COCCCn1c(Cc2csc(Nc3ccc(F)cc3)n2)nnc1SCC(N)=O	-8	-0.0063	0.9	-2.5	-5
Cc1ccc(NC(=O)CC2Oc3ccccc3NC2=O)c(C)c1 (stereo not given)	20	0.011	1	0.11	-2
COC(=O)c1sc2ccccc2c1-n1cccc1C(=O)C(=O)Nc1ccc(Cl)cc1	0	0.034	0.9	-2.2	27
CCOC(=O)c1ccc(N2C(=O)CC(N3CCN(C(=O)c4ccco4)CC3)C2=O)cc1 (stereo not given)	-4	2.6*	1.1	0.99	2
CCc1ccc(OCc2nc(-c3ccccn3)no2)c(Br)c1	27	-0.92	1.4	-4.6*	9
COc1ccc(OC)c(NC(=O)CC2C(=O)NCCN2C(=O)Nc2cccc(Cl)c2)c1 (stereo not given)	-6	0.84	2*	-0.018	-2
Cc1ccc(C(=O)CCC(=O)Nc2cccnc2)cc1C	17	-8.5*	1	0.35	3
N#Cc1c(C(F)(F)F)cc(-c2ccco2)nc1SCc1ccncc1	49*	-0.63	1	-0.96	0
COc1ccc(CNC(=O)CSc2ncnc3nc[nH]c23)cc1	17	0.7	0.8	-0.28	2
O=C1CN(C(=O)COc2ccccc2)CCN1	14	-0.69	x	1.1	-3
CCOC(=O)CCS(=O)(=O)c1nc(-c2ccccc2)cc(C(F)(F)F)n1	73*	-0.078	1	0.33	-6
Cc1nc2ccc(C(=O)O)cc2c2c1CC(C)S2 (stereo not given)	3	0.056	1.3	x	11
Cc1ccc(C2C=C(c3ccccc3)Nc3ncnn32)cc1 (stereo not given)	x	0.59	x	-0.46	x
CCOC(=O)c1sc(NC(=O)C(CC)Sc2nc3ccccc3[nH]2)nc1C (stereo not given)	x	0.13	x	0.14	x
COC(=O)c1ccc(-n2nnnc2SCC(=O)Nc2ccccc2C(=O)OC)cc1	37*	x	1.3	x	25
COc1ccc(S(=O)(=O)N2CCC(C(=O)N3CCc4ccccc4C3)CC2)cc1Cl	49*	1.5	1.9	-4.6*	-2
Cn1c(/C(C#N)=C(\O)CN2CCN(Cc3ccccc3)CC2)nc2ccccc21	14	0.021	2.5*	-2.4	-3
CC(C)(C)C1CCC(OCC(O)CN2CCN(c3ccccc3)CC2)CC1 (stereo not given)	96*	0.37	1.5	1.4	104*
Cc1cc(C)c(S(C)(=O)=O)c(Sc2ccc(Cl)cc2)n1	31*	-0.91	1	-0.13	16
COC(=O)C1C(O)=C(C=NCC(C)N=CC2=C(O)C(C(=O)OC)C(C)(C)CC2=O)C(=O)CC1(C)C (stereo not given)	4	-0.56	2.2*	0.73	11
SMILES	PostGolgi ctrl	DAT uptake mod	PLAP activator	Cav32 inh	PostGolgi yeast
Cc1ccc(Cl)cc1NC(=O)N[C@@H](C)C(=O)O	2	-6.4e-05	1	-0.75	-3
CCN(C1CCCCC1)S(=O)(=O)c1ccc(OC)c(C)c1	35*	1.3	0.9	-6.3*	14
CCOc1ccc(N/N=C(/C#N)C(N)=O)cc1	90*	-1.9	1	-0.36	104*
Oc1[nH]c2ccccc2c1/C=N/c1nccs1	13	x	1.2	x	6
CO/N=C\C(=N\Nc1ccc(OC)cc1)C(=O)c1ccccc1	0	-0.41	0.9	2.1	-4
Cc1ccc2nc(C(F)(F)F)c(C#N)c(N)c2c1	36*	-1.1	1	1.5	-5
COc1cc(NS(=O)(=O)c2ccc(C)c(C)c2)c(OC)cc1Cl	47*	0.72	1.4	-6.6*	-7
CCOC(=O)C1=C(C)N(CC(C)C)C(=O)/C1=C\c1ccc(OCC(=O)Nc2ccccc2)cc1	-6	1.1	1.1	-5.5*	3
Cc1ccc(C(=O)C(OC(=O)CN2C(=O)c3ccccc3C2=O)c2ccccc2)cc1C (stereo not given)	6	-0.48	1	-5.1*	-7
COc1ccc(C(=O)C(CO)Oc2ccccc2OC)cc1OC (stereo not given)	-4	x	1.2	x	1
COc1ccc(-c2nnc(N3CCCCC3)c3ccccc23)cc1	30	0.013	1.1	-4.6*	2
COc1ccc(N2Nc3n[nH]c(N)c3N2)cc1	x	-1.2	x	0.82	x
Cc1ccsc1/C=N/NC(=O)CSCc1ccc(Cl)cc1	15	-0.02	1	-5.2*	-8
C=CCc1c(C)nc(SC)nc1Nc1ccccc1	x	0.81	x	-4*	x
N#CC(C#N)=c1ccc2c(c1)N1C3=C(CCCC3)CC3CCCCC31N=2 (stereo not given)	50*	-0.81	0.7	0.26	44*
CC1CCCN(c2nc3c(c(=O)n(C)c(=O)n3C)n2CCSc2nc3ccccc3o2)C1 (stereo not given)	10	-1.2	1.3	-2.8	3
Cc1ccc(/C=C(\C#N)c2nc3ccccc3[nH]2)s1	27	0.062	0.9	0.13	-5
O=C(CN(Cc1ccccc1)S(=O)(=O)c1ccc2c(c1)OCCO2)N/N=C/c1ccc(F)cc1	23	0.25	1	x	-3
CC(C)[C@H](NC(=O)OC(C)(C)C)c1nnc(SCC(=O)Nc2ccc(Br)cc2)o1	4	-0.41	1.5	-6.7*	-1
Cc1ccc2nc(CSc3nnc(Cc4cccs4)n3C3CCCCC3)cc(=O)n2c1	39*	0.78	1.8	1.5	-2
N#CCC(=O)N/N=C/c1ccc(Sc2nc3ccccc3s2)o1	16	0.37	1.2	-5.3*	-1
COc1ccc(S(=O)(=O)Nc2ccc(S(=O)(=O)N3CCOCC3)cc2)cc1C	36*	0.45	1.3	0.7	-3
Cn1c(=O)c2c(ncn2CC(=O)Nc2cc(Cl)c(Cl)cc2Cl)n(C)c1=O	x	x	1	x	x
CCn1c(=O)n(Cc2ccco2)c(=N)c2c3c(sc21)COC(C)(C)C3	11	-0.86	1.1	0.16	0
CCn1cc(C(=O)N2CCN(c3ccccn3)CC2)c2cc(OC)c(OC)cc2c1=O	-1	-8.7*	1.7	x	-1
